Results from the supplement of paper PMC10646978.
± gives the standard deviation.

Columns and labels:
Conditions in all cases: modulator concentration 10 µM
[1] = test system: RAW-Dual (murine macrophage reporter line); assay: NF-kB reporter (SEAP) activity fold change vs agonist alone; higher = enhanced NF-kB activity
Outline: (§1)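 In 384-well plates holding 50 000 RAW-Dual murine macrophage reporter cells per well, compound at 10 μM final was pre-incubated for 1 hour at 37 °C, after which a PRR agonist was added overnight. Supernatant SEAP read with QUANTI-Blue at 620 nm absorbance reported NF-κB, and Lucia luciferase read with QUANTI-Luc luminescence reported IRF. Fold change values come from dividing each reporter signal by the mean of agonist-only control wells on the same plate, averaged over replicate plates with propagated errors.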

[2] = test system: RAW-Dual (murine macrophage reporter line); assay: IRF reporter (Lucia luciferase) activity fold change vs agonist alone; higher = enhanced IRF activity
Outline: as §1

[3] = test system: RAW-Dual (murine macrophage reporter line); assay: viability score (confluency relative to resting cells, overnight) (fraction); higher = more viable, active = viable (0.7 or more)
Outline: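 In 384-well plates, RAW-Dual macrophages received compound at a final 10 μM overnight. Two confluency masks were then made with IncuCyte software from IncuCyte images of all imaged wells. The viability score is defined as confluency relative to resting cells. Passing the cutoff required both masks to lie above 70% of resting cells.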

[4] = agonist: CpG ODN 1826 0.5 ug/mL

Compound | NF-kB reporter [1, 4] | NF-kB reporter ([1]; agonist: LPS 0.1 ug/mL) | NF-kB reporter ([1]; agonist: MPLA […]) | IRF reporter ([2]; agonist: 3'3'-cGAMP 10 ug/mL) | IRF reporter ([2]; agonist: LPS 0.1 ug/mL) | IRF reporter ([2]; agonist: MPLA […]) | viability score [3]
CCN(CC)CCN1C(=O)C(O)=C(C(=O)c2ccc(Br)cc2)C1c1ccccc1F (stereo unspecified) | 0.741 ± 0.061 | 0.884 ± 0.1 | 0.985 ± 0.1 | 0.94 ± 0.045 | 1.14 ± 0.08 | 1.2 ± 0.15 | 1.01 (active)
O=C(O)c1coc(CNC(=O)c2cocc2C(=O)O)c1 | 1.04 ± 0.1 | 1.08 ± 0.08 | 0.902 ± 0.054 | 0.996 ± 0.027 | 1.51 ± 0.21 | 1.14 ± 0.072 | 1.01 (active)
CCCOc1ccc(C(=O)OCCN(CC)CC)cc1N.Cl | 0.857 ± 0.14 | 1.03 ± 0.1 | 0.928 ± 0.077 | 1.01 ± 0.044 | 1.2 ± 0.19 | 1.44 ± 0.15 | 1 (active)
O=C(C=Cc1ccccc1)NC(NC(=S)Nc1cccc(O)c1)C(Cl)(Cl)Cl (stereo unspecified) | 0.835 ± 0.074 | 0.803 ± 0.1 | 0.972 ± 0.099 | 0.737 ± 0.024 | 1.25 ± 0.23 | 1.3 ± 0.28 | 1.03 (active)
Cc1cc(CNS(=O)(=O)Cc2ccc(C(F)(F)F)cc2)c(C)o1 | 1.01 ± 0.087 | 0.963 ± 0.076 | 0.951 ± 0.044 | 1.26 ± 0.068 | 1.34 ± 0.083 | 1.37 ± 0.23 | 0.383 (inactive)
CC(C)NCC(O)COc1ccccc1C(C)(C)C.Cl (stereo unspecified) | 0.857 ± 0.063 | 1.02 ± 0.098 | 1.15 ± 0.03 | 0.796 ± 0.029 | 1.02 ± 0.084 | 0.952 ± 0.17 | 0.922 (active)
Cc1ccccc1OCC(O)CO (stereo unspecified) | 0.813 ± 0.22 | 1.08 ± 0.054 | 0.955 ± 0.07 | 0.93 ± 0.058 | 0.951 ± 0.13 | 1.02 ± 0.12 | 0.997 (active)
COc1ccc(Nc2nc(Nc3ccc(F)cc3)nc(N3CCOCC3)n2)cc1OC | 0.409 ± 0.059 | 1.61 ± 0.14 | 2.96 ± 0.16 | 0.413 ± 0.036 | 1.36 ± 0.17 | 2.15 ± 0.54 | 0.905 (active)
COC(=O)C=C1SC(Nc2ccc(Cl)c(Cl)c2)=NC1=O | 1.13 ± 0.081 | 0.966 ± 0.091 | 0.968 ± 0.035 | 0.988 ± 0.11 | 0.982 ± 0.11 | 0.966 ± 0.23 | 0.994 (active)
COc1ccccc1N1CCN(c2ncnc3c2cnn3-c2cc(C)cc(C)c2)CC1 | 1.2 ± 0.067 | 1.16 ± 0.1 | 1.19 ± 0.042 | 1.01 ± 0.049 | 1.05 ± 0.098 | 1.08 ± 0.16 | 0.997 (active)
CCN(CC)c1ccc(C=NNc2cc(N3CCOCC3)nc(N3CCOCC3)n2)cc1 | 0.894 ± 0.096 | 1.03 ± 0.11 | 0.994 ± 0.1 | 0.458 ± 0.07 | 1.28 ± 0.23 | 1.25 ± 0.17 | 0.994 (active)
CC1(C)CC(=O)C2=C(C1)OC(N)=C(C#N)C21CCCCC1 | 1.01 ± 0.18 | 0.866 ± 0.07 | 0.895 ± 0.14 | 0.867 ± 0.024 | 1.13 ± 0.15 | 1.18 ± 0.14 | 1 (active)
COc1ccc(C(=O)Nc2sc3c(c2C(N)=O)CCCC3)cc1OC | 0.866 ± 0.067 | 1.01 ± 0.056 | 1.09 ± 0.029 | 0.694 ± 0.038 | 0.942 ± 0.12 | 1.08 ± 0.14 | 0.998 (active)
